SMILES strings stand for the structures. “And” between values parts separate entries of the source, which are not always exact repeats. Equal values may be shown once. The panel holds about 83,000 compounds, 20% with a hit somewhere; the sample as a whole holds those more often.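 Interpretation: 100, growth as untreated; towards 0, rising growth inhibition; 0, no net growth; 0 to -100, cell death. Compounds scoring below 10 were considered active.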 Unmarked numbers belong to inactive results. The source made the active and inactive calls.

This assay relates to HL-60(TB) leukemia. The experiment in a line: NCI-60 one-dose screen, 48 h (100 = growth as untreated, 0 = no growth, -100 = all killed). The settings on record: 10 µM unless noted.
In the case of `CC(=O)Nc1ccc(S(=O)(=O)N2C(=O)CCC2C(=O)Nc2ccccc2)cc1` (centres undefined), the growth is 25.1%.
For the molecule `COc1cc(OC)c2c(c1)c1nc3cc(C)c(C)cc3nc1n2CCN(C)C`, the growth was 103%.
As for `Cc1cc(N(CCCNc2ccnc3cc(Cl)ccc23)Cc2ccco2)nc(N2CCOCC2)n1`, the figure is 45.5%; as for `C=CCOc1ccc2c(c1)CC=C1[C@@H]2CC[C@]2(C)C(=O)/C(=N/O)C[C@@H]12`, 22.7%; as for `OCCCCCCNc1ncnc2cc(Cl)ccc12`, 88.9%.
The result for `CC(=O)Oc1ccc(C23c4ccccc4C2(OC(C)=O)c2cc(OC(C)=O)ccc23)cc1` (centres undefined) reads 11.7%; that for `COc1ccc(CCN(C)CCCC(C#N)(c2ccc(OC)c(OC)c2)C(C)C)cc1OC` (centres undefined), 92.4% and 72.5% and 104%; that for `Cc1ccc(-c2nc(/C=C3/C(=O)Nc4ccccc43)c3ccccn23)cc1`, 113%.
Turning to `O=C(/C(=C\c1ccc([N+](=O)[O-])cc1)S(=O)Cc1ccc(Cl)cc1)c1ccc(Cl)cc1` (centres undefined), the growth was 59.4%.
As to `NC(N)=Nc1nc2ccccc2o1`, the growth was 124%.
The result for `CCOC(=O)c1c(SC)nn(-c2cc(=O)[nH]c3ccc(Br)cc23)c1N` reads 103%; that for `O=C(Nc1ccc(Cl)cc1F)c1ccccc1O`, 19.9%.
As for `O=C1OC2(c3ccccc31)c1ccc(O)c(O)c1Oc1c2ccc(O)c1O`, the figure is 98.6% and 117%; as for `CCCCNC(=O)Oc1ccc(/C(=C(/CC)Cc2ccccc2)c2ccc(OCCN3CCCCCC3)cc2)cc1`, -12.8% (active).
The result for `COc1ccc(-c2ccc(NC(=O)Nc3cccc(C(F)(F)F)c3)c(C)n2)cc1` reads 49.7%.
With `N#C/C(=C/c1ccc([N+](=O)[O-])cc1)n1nnc2cc(F)c(F)cc21`, the growth is 62.7%.
The result for `NC(=S)NNC1CCCCC1` reads 67.3%.
On to `CC(C(=O)O)n1cc(C#N)c(=O)[nH]c1=O` (centres undefined), for which the growth is 104% and 90.4%.
The result for `CC[N+](CC)(CC(=O)Nc1c(C)cccc1C)Cc1ccccc1` reads 79.6% and 94.7%.
For `COc1ccc(C2SC(C)C(=O)N2CCc2cccs2)cc1OC` (centres undefined), the growth is 74.5%.
As for `CN1CCN(C(=O)[C@]2(C)CC[C@]3(C)CC[C@]4(C)C(=CC(=O)[C@@H]5[C@@]6(C)CCC(=O)NC(C)(C)[C@@H]6CC[C@]54C)[C@@H]3C2)CC1`, the figure is 95.7%; as for `CCCCOc1ccc(Nc2cc(Cl)ccc2C(=O)O)cn1`, 87.2% and 103%; as for `CN(C)C1CCN(Cc2ccc(NC(=O)c3cncc(C#Cc4cnc(N)c5ncccc45)c3)cc2C(F)(F)F)CC1`, 73.6%.
As for `Cc1cc(N(CCCNc2ccnc3cc(Cl)ccc23)Cc2cccs2)nc(Cl)n1`, the figure is -3.12% (active); as for `COC(=O)Nc1nc2ccc(C(=O)c3ccccc3N(C)C3COC3)cc2[nH]1`, 15.6%; as for `COc1ccc(C(=O)COc2ccc(/C=C3\Oc4ccc5ccccc5c4C3=O)cc2)cc1`, 87.3%.
Take `O=C(O)C(Cc1ccc(OS(=O)(=O)Cc2ccccc2)cc1)NS(=O)(=O)Cc1ccccc1` (centres undefined): the growth was 109% and 82.6%.
As for `Fc1cccc(CNc2c3ccccc3nc3ccccc23)c1F`, the figure is 76%; as for `COc1ccc(C2c3sc4c(F)cccc4c3Oc3nc[nH]c(=O)c32)cc1` (centres undefined), -44.6% (active).
